Source: PubChem BioAssay (EPA / NIEHS)
Records with an inconclusive call do not appear. Calls of active or inactive are those of the source. How the source made its calls, unless noted: active means hit-call score of the fitted dose curve at least 0.9, where 1 is the maximum; inactive means score below 0.9.

Assays:
[1] = read-out: E-selectin (Homo sapiens) (UniProt P16581); experiment: BSK_3C_Eselectin: BioMAP Diversity Plus: 3C Assay for Eselectin Biomarker Activity (AID 2283015); details: primary human endothelial cells (HUVEC); actives raise or lower the signal
How it was run: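 Primary human umbilical vein endothelial cells (3C system) were dosed with chemical and cell-surface E-selectin measured by ELISA 24 h later. Bidirectional curve fitting used DMSO as negative control and baseline.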

[2] = read-out: Interleukin-1 alpha (IL1a), IL1A (gene 3552); experiment: BSK_BE3C_IL1a: BioMAP Diversity Plus: BE3C Assay for Interleukin-1 alpha (IL1a) Biomarker Activity (AID 2283016); details: primary human bronchial epithelial cells; actives raise or lower the signal
How it was run: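 Measured in human lung primary bronchial epithelial cells: IL-1a by ELISA at 24 h after dosing, with bidirectional fitting against DMSO.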

[3] = read-out: Monocyte Chemoattractant Protein-1 (MCP1), CCL2 (gene 6347); experiment: BSK_3C_MCP1: BioMAP Diversity Plus: 3C Assay for Monocyte Chemoattractant Protein-1 (MCP1) Biomarker Activity (AID 2283017); details: primary human endothelial cells (HUVEC); actives raise or lower the signal
How it was run: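 Primary human umbilical vein endothelial cells (3C system) were exposed to test chemical for 24 h, after which MCP-1 was quantified by ELISA. Activity was fitted bidirectionally against DMSO as negative control and baseline.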

[4] = read-out: Monocyte Chemoattractant Protein-1 (MCP1), CCL2 (gene 6347); experiment: BSK_4H_MCP1: BioMAP Diversity Plus: 4H Assay for Monocyte Chemoattractant Protein-1 (MCP1) Biomarker Activity (AID 2283018); details: primary human endothelial cells (HUVEC); actives raise or lower the signal
How it was run: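 Primary human umbilical vein endothelium is exposed to chemical for 24 h before MCP-1 is assayed by ELISA. Concentration-response fitted bidirectionally relative to DMSO.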

[5] = read-out: Human Leukocyte Antigen - DR isotype (HLADR), HLA-DRA (gene 3122); experiment: BSK_3C_HLADR: BioMAP Diversity Plus: 3C Assay for Human Leukocyte Antigen - DR isotype (HLADR) Biomarker Activity (AID 2283019); details: primary human endothelial cells (HUVEC); actives raise or lower the signal
How it was run: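 Primary human umbilical vein endothelial cells (3C system) were dosed with compound and cell-surface HLA-DR was quantified by ELISA at 24 h. Activity was fitted bidirectionally against DMSO as negative control and baseline.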

[6] = read-out: Interleukin-8 (IL8), CXCL8 (gene 3576); experiment: BSK_3C_IL8: BioMAP Diversity Plus: 3C Assay for Interleukin-8 (IL8) Biomarker Activity (AID 2283020); details: primary human endothelial cells (HUVEC); actives raise or lower the signal
How it was run: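 Using DMSO-treated wells as the baseline, bidirectional curve fitting was applied to ELISA-measured IL-8 from human umbilical vein endothelial cultures sampled 24 h after compound addition.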

[7] = read-out: Monokine induced gamma interferon (MIG), CXCL9 (gene 4283); experiment: BSK_3C_MIG: BioMAP Diversity Plus: 3C Assay for Monokine induced gamma interferon (MIG) Biomarker Activity (AID 2283021); details: primary human endothelial cells (HUVEC); actives raise or lower the signal;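 on AC50: MIG protein level measured by immunoassay in the treated endothelial cultures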
How it was run: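 ELISA-measured MIG in dosed HUVEC 3C cultures at 24 h, analysed by bidirectional fitting with DMSO defining baseline activity.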

[8] = target: human Vitamin D Receptor (VDR), VDR (gene 7421) (UniProt P11473); experiment: ATG_VDR_TRANS: Attagene TRANS-FACTORIAL HepG2 Assay for human Vitamin D Receptor (VDR) (AID 2283022; active means hit-call score of the fitted dose curve at least 0.9, where 1 is the maximum)
human Vitamin D Receptor (VDR), VDR (gene 7421), sequence (P11473 whole entry, looked up, the tested form may be a part): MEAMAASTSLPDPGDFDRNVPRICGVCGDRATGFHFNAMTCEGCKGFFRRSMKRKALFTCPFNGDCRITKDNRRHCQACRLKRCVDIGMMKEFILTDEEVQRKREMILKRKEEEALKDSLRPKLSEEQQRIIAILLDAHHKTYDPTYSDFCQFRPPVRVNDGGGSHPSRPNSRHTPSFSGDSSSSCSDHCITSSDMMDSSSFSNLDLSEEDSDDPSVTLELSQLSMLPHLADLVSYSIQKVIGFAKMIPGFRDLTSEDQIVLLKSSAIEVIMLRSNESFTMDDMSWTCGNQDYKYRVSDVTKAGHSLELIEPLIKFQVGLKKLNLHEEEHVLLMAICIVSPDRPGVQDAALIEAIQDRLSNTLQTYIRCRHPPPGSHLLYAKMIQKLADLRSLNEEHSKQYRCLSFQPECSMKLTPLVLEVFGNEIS
How it was run: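 HepG2 cells were transiently transfected with multiple GAL4-UAS reporter units, so signal reflects exogenous chimeric receptor-Gal4 activity. After 24 h compound exposure, reporter mRNA was measured by RT-PCR, fluorescent labelling and capillary electrophoresis, fitted for gain of signal versus DMSO.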

[9] = BSK_3C_SRB: Viability Assessment in the BioMAP Diversity Plus: 3C Assay (AID 2283023); details: primary human endothelial cells (HUVEC);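 further: fitted both ways against DMSO so a hit may be signal rise or drop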
How it was run: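 Primary human umbilical vein endothelial cells in the 3C system were read 24 h after compound dosing. Total protein was stained with 0.1% sulforhodamine B after 10% TCA fixation and read at 560 nm, with bidirectional fitting against DMSO as baseline.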

[10] = read-out: Matrix Metallopeptidase 1 (MMP1), MMP1 (gene 4312); experiment: BSK_BE3C_MMP1: BioMAP Diversity Plus: BE3C Assay for Matrix Metallopeptidase 1 (MMP1) Biomarker Activity (AID 2283024); details: primary human bronchial epithelial cells; actives raise or lower the signal
How it was run: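 In this multiplexed primary-cell system, human bronchial epithelium received chemicals for 24 h before an ELISA for MMP1. Values reflect bidirectional fits normalised to the DMSO baseline.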

[11] = read-out: Pselectin, SELP (gene 6403); experiment: BSK_4H_Pselectin: BioMAP Diversity Plus: 4H Assay for Pselectin Biomarker Activity (AID 2283026); details: primary human endothelial cells (HUVEC); actives raise or lower the signal
How it was run: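 Bidirectional fits against DMSO gave the endpoint. Cells: primary human umbilical vein endothelium, chemical-treated for 24 h before ELISA detection of P-selectin.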

[12] = BSK_4H_SRB: Viability Assessment in the BioMAP Diversity Plus: 4H Assay (AID 2283027); details: primary human endothelial cells (HUVEC);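 further: cells exposed to compound for 24 h before staining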;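 on AC50: curves fitted both ways versus DMSO so AC50 may be loss or gain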
How it was run: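 HUVEC, 24 h post-dose; 10% TCA fix, 0.1% SRB stain, A560 nm. Total protein = overt cytotoxicity, parallel to biomarker read. Bidirectional fit vs DMSO baseline.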

[13] = BSK_BE3C_SRB: Viability Assessment in the BioMAP Diversity Plus: BE3C Assay (AID 2283028); details: primary human bronchial epithelial cells;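 on AC50: fitted both ways so AC50 may mark signal gain or loss versus DMSO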
How it was run: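 Human primary bronchial epithelial cells were exposed to test chemicals for 24 h. Total protein in parallel cultures was then measured by staining with 0.1% sulforhodamine B after 10% TCA fixation, with absorbance read at 560 nm. Activity was fitted bidirectionally against DMSO.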

[14] = read-out: Thrombomodulin, THBD (gene 7056); experiment: BSK_3C_Thrombomodulin: BioMAP Diversity Plus: 3C Assay for Thrombomodulin Biomarker Activity (AID 2283029); details: primary human endothelial cells (HUVEC); actives raise or lower the signal
How it was run: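 In a multiplexed primary-cell system, human umbilical vein endothelium received chemical and was assayed 24 h later for thrombomodulin by ELISA. Parallel cultures were SRB-stained (0.1% SRB after 10% TCA fixation, read at 560 nm) to flag cytotoxicity.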

[15] = read-out: Urokinase-type plasminogen activator receptor (uPAR), PLAUR (gene 5329); experiment: BSK_4H_uPAR: BioMAP Diversity Plus: 4H Assay for Urokinase-type plasminogen activator receptor (uPAR) Biomarker Activity (AID 2283030); details: primary human endothelial cells (HUVEC); actives raise or lower the signal
How it was run: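 Primary human umbilical vein endothelial cells were exposed to chemical for 24 h before cell-surface uPAR was quantified by ELISA. Activity was fitted bidirectionally against the DMSO negative control baseline.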

[16] = read-out: Human Leukocyte Antigen - DR isotype (HLADR), HLA-DRA (gene 3122); experiment: BSK_BE3C_HLADR: BioMAP Diversity Plus: BE3C Assay for Human Leukocyte Antigen - DR isotype (HLADR) Biomarker Activity (AID 2283032); details: primary human bronchial epithelial cells; actives raise or lower the signal
How it was run: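 BioMAP BE3C format: human bronchial epithelium, 24 h compound treatment, ELISA detection of HLA-DR, with bidirectional analysis relative to DMSO.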

[17] = BSK_3C_Vis: BioMAP Diversity Plus: 3C Assay for Morphology Visualization (AID 2283025); details: primary human endothelial cells (HUVEC);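 further: fitted both ways so gain or loss versus DMSO counts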
How it was run: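 Light-microscopy morphology readout, 24 h exposure, human primary umbilical vein endothelium; analysed relative to DMSO with bidirectional fitting.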

[18] = read-out: Vascular endothelial growth factor receptor 2 (Homo sapiens) (UniProt P35968); experiment: BSK_4H_VEGFRII: BioMAP Diversity Plus: 4H Assay for Vascular endothelial growth factor receptor 2 (VEGFR2) Biomarker Activity (AID 2283031); details: primary human endothelial cells (HUVEC); actives raise or lower the signal
How it was run: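 Primary human umbilical vein endothelial cells in the BioMAP 4H system were dosed with test chemical, and 24 h later VEGFRII was measured by ELISA. Activity was fitted bidirectionally against DMSO as negative control and baseline.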

Measured: AC50

E-selectin (Homo sapiens), sequence (P16581 whole entry, looked up): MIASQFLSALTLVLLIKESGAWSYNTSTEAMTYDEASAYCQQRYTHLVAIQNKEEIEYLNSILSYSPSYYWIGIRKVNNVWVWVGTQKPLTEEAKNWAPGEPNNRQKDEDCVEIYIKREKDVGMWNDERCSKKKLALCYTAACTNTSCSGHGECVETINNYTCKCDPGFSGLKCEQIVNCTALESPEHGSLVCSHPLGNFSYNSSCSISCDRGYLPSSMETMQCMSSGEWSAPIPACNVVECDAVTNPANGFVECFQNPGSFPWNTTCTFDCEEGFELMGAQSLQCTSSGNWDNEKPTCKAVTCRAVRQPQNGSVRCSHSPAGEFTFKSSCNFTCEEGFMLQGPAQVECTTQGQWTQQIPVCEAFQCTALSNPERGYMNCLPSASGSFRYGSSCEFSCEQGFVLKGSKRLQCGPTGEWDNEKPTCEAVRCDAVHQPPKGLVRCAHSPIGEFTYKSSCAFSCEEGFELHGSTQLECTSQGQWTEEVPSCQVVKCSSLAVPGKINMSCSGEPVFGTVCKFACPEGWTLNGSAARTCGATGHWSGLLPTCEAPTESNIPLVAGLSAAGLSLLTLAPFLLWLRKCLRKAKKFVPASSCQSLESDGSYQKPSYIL

CCCCC(CC)COP(=O)(OCC(CC)CCCC)OCC(CC)CCCC (stereo not drawn)
active: [3] 18.2 µM | [4] 20 µM | [5] 20 µM | [6] 14 µM | [9] 20 µM | [11] 12.2 µM | [12] 20 µM | [15] 20 µM
not listed: [17] | [18]
inactive: all other assays above

CN(C)CCCN1c2ccccc2Sc2ccc(Cl)cc21
active: [1] 33 µM | [2] 31.1 µM | [3] 30.4 µM | [4] 4.5 µM | [5] 29.1 µM | [6] 20 µM | [7] 32.2 µM | [10] 32.9 µM | [11] 35.9 µM | [12] 26 µM | [13] 39 µM | [15] 12.2 µM
inactive: [8] | [14]

CC(=O)S[C@H](C(=O)N[C@H]1Cc2ccccc2[C@H]2CCC[C@@H](C(=O)O)N2C1=O)C(C)C
not listed: [8] | [17] | [18]
inactive: all other assays above

Cc1occc(=O)c1O
not listed: [17] | [18]
inactive: all other assays above

CCc1cc(C2=C(C(=O)O)N(c3ccccc3C(F)(F)F)S(=O)(=O)c3ccccc32)cc2c1OCO2
active: [5] 24.8 µM | [10] 10.8 µM | [14] 10.2 µM
inactive: all other assays above

S=c1[nH]c2ccccc2s1
not listed: [17]
inactive: all other assays above

CCC(C)N(C)C(=O)c1cc2ccccc2c(-c2ccccc2Cl)n1 (stereo not drawn)
not listed: [18]
inactive: all other assays above
